In PubChem BioAssay AID1159580 (chemical genetic matrix, 2015):
Values joined by “and” are separate entries in the source; they are usually repeats but may differ in a detail not shown here. Equal entries are not always repeated. Hit rate of the full screen: of about 5,500 compounds, about 2,000 (36%) were called active. Roughly 18% stayed inconclusive and do not appear here. Cut-off read from the data, not from the text of the source: active = normalized growth mostly below about 0.91 (no sharp cut-off); inconclusive = no clear call, values can overlap the other calls; inactive = mostly above about 0.92. The list shows a part of the results.

Assay: chemical genetic growth profiling, strain panel (AID 1159580);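 note: tested at 20 µM; growth read once vehicle control cultures reached saturation at 30 °C; 1 = growth at the plate median or of vehicle wells; lower values mean less growth of the strain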
Conditions: S. cerevisiae deletion strains, growth OD

Measured: normalized growth

Cc1cc(C)nc(NS(=O)(=O)c2ccc(N)cc2)n1
inactive: locus YAL013W, strain DEP1, hits give low values 0.998 | locus YAL021C, strain ccr4, hits give low values 0.957 | locus YAL026C, strain drs2, hits give low values 0.974 | locus YAL030W, strain snc1, hits give low values 0.972 | locus YBL061C, strain skt5, hits give low values 0.985 | locus YBR009C, strain hhf1, hits give low values 0.934 | locus YBR021W, strain FUR4, hits give low values 1.01 | locus YBR023C, strain chs3, hits give low values 0.982 | locus YBR171W, strain sec66, hits give low values 0.989 | locus YBR229C, strain ROT2, hits give low values 0.999 | locus YBR231C, strain swc5, hits give low values 0.998 | locus YBR279W, strain paf1, hits give low values 0.982 | locus YCL011C, strain gbp2, hits give low values 0.96 | locus YCL016C, strain dcc1, hits give low values 0.966 | locus YCL029C, strain bik1, hits give low values 0.981 | locus YCL069W, strain vba3, hits give low values 0.969 | locus YCR088W, strain abp1, hits give low values 0.965 | locus YDL005C, strain med2, hits give low values 0.969 | locus YDL035C, strain GPR1, hits give low values 0.988 | locus YDL040C, strain nat1, hits give low values 0.98 | locus YDL074C, strain BRE1, hits give low values 1.01 | locus YDL101C, strain DUN1, hits give low values 0.99 | locus YDL134C, strain PPH21, hits give low values 0.996 | locus YDL185W, strain tfp1, hits give low values 0.938 | locus YDL192W, strain arf1, hits give low values 0.963 | locus YDR001C, strain nth1, hits give low values 0.963 | locus YDR069C, strain doa4, hits give low values 0.991 | locus YDR101C, strain arx1, hits give low values 1 | locus YDR137W, strain rgp1, hits give low values 0.981 | locus YDR150W, strain NUM1, hits give low values 0.999 | locus YDR159W, strain sac3, hits give low values 0.914 | locus YDR162C, strain NBP2, hits give low values 0.981 | locus YDR195W, strain ref2 0.959 | locus YDR297W, strain sur2, hits give low values 0.983 | locus YDR318W, strain mcm21, hits give low values 0.964 | locus YDR334W, strain swr1, hits give low values 0.985 | locus YDR335W, strain msn5, hits give low values 0.977 | locus YDR388W, hits give low values 0.967 | locus YDR392W, strain spt3, hits give low values 0.91 | locus YDR502C, strain sam2, hits give low values 0.98 | locus YEL003W, strain gim4, hits give low values 0.967 | locus YEL037C, strain rad23, hits give low values 0.983 | locus YEL061C, strain CIN8 (second series), hits give low values 0.972 | locus YEL061C, strain CIN8, hits give low values 1 | locus YER015W, strain faa2, hits give low values 0.996 | locus YER016W, strain bim1, hits give low values 0.96 | locus YER110C, hits give low values 0.99 | locus YER111C, strain swi4, hits give low values 0.965 | locus YER155C, strain BEM2 (second series), hits give low values 1.01 | locus YER155C, strain BEM2, hits give low values 0.996 | locus YER167W, strain BCK2, hits give low values 0.995 | locus YFR010W, strain ubp6, hits give low values 0.996 | locus YGL078C, strain dbp3, hits give low values 0.977 | locus YGL086W, strain mad1, hits give low values 1 | locus YGL167C, strain pmr1, hits give low values 0.977 | locus YGL173C, strain kem1, hits give low values 0.979 | locus YGL227W, strain vid30, hits give low values 0.988 | locus YGL240W, strain doc1, hits give low values 1.01 | locus YGL248W, strain PDE1, hits give low values 0.998 | locus YGL253W, strain hxk2, hits give low values 0.968 | locus YGR135W, strain pre9, hits give low values 0.995 | locus YGR229C, strain SMI1, hits give low values 0.989 | locus YGR252W, strain gcn5, hits give low values 1.17 | locus YHR013C, strain ard1, hits give low values 0.92 | locus YHR027C, strain rpn1, hits give low values 0.973 | locus YHR030C, strain SLT2, hits give low values 0.995 and 0.954 | locus YHR079C, strain IRE1 (second series), hits give low values 0.97 | locus YHR079C, strain IRE1, hits give low values 0.981 | locus YHR094C, strain hxt1, hits give low values 0.968 | locus YHR129C, strain ARP1, hits give low values 0.997 | locus YHR142W, strain chs7, hits give low values 0.968 | locus YHR200W, strain rpn10, hits give low values 0.98 | locus YIL066C, strain RNR3, hits give low values 1.01 | locus YIL073C, strain SPO22, hits give low values 0.842 | locus YIL125W, strain kgd1, hits give low values 0.954 | locus YIR030C, strain dcg1, hits give low values 0.983 | locus YJL092W, strain hpr5, hits give low values 0.981 | locus YJL095W, strain BCK1 (second series), hits give low values 0.983 | locus YJL095W, strain BCK1, hits give low values 1.02 and 0.967 | locus YJL115W, strain asf1, hits give low values 0.968 | locus YJL129C, strain trk1, hits give low values 0.98 | locus YJL134W, strain LCB3, hits give low values 0.985 | locus YJL154C, strain vps35, hits give low values 0.978 | locus YJL164C, strain tpk1, hits give low values 0.963 | locus YJL166W, strain qcr8, hits give low values 1.01 | locus YJL168C, strain set2, hits give low values 0.977 | locus YJL187C, strain SWE1 (second series), hits give low values 0.987 | locus YJR043C, strain POL32, hits give low values 1
